Each structure is given as a SMILES string. Hit rate of the full screen: of about 300,000 compounds, about 2,400 (0.8%) were called active.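 How the source made its calls: active means Every replicate reaches about 75%, or at least half do and their mean reaches it too (limit read from the data); inconclusive means At least half of replicates reach the limit but their mean does not; inactive means Under half of replicates reach the limit.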 This excerpt belongs to a sample that is enriched for actives.

The nature of this test: inhibitors of cytokine-induced beta cell apoptosis, primary screen, luminescence (AID 435005).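 Further: 0% = cytokine-treated negative control wells and 100% = positive control rescue; higher means more ATP so stronger rescue from cytokine killing.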 Conditions: INS-1E cytokine-induced death, ATP luminescence, 48 h; active compounds read high; percent of positive-control rescue, neutral wells zero; concentration not given here.
As for `Fc1ccc(/C=N/Nc2nc(-c3cccnc3)nc3ccccc23)cc1`, the protection from apoptosis was 12.4% (inactive). Take `CN(Cc1cccnc1)C(=O)c1cc(COc2ccc3ncccc3c2)on1`: the protection from apoptosis was 101% (active). For `Cc1ccc(NS(=O)(=O)c2ccc(C(C)C)cc2)cc1S(=O)(=O)N1CCOCC1`, the protection from apoptosis is 4.91% (inactive). `COc1cc(/C=C/C(=O)Nc2ccc(OC)c(S(=O)(=O)N3CCOCC3)c2)ccc1OCC#N`: the protection from apoptosis was 4.79% (inactive).

Take `O=C(Cc1ccc(Cl)c(Cl)c1)Nc1ccc(SC(F)F)cc1`: the protection from apoptosis is -2.99% (inactive). As to `CN(c1ccccc1)S(=O)(=O)c1cc(C(=O)N2CCN(c3ncccn3)CC2)ccc1Cl`, the protection from apoptosis is -2.6% (inactive). Consider `CCOc1ccc(CN2CCN(Cc3c[nH]c4ccccc34)CC2)cc1`, for which the protection from apoptosis was 76.1% (active).

Take `COc1ccc(NC(=O)CNc2cc(S(=O)(=O)N3CCOCC3)ccc2N2CCOCC2)c(OC)c1`: the protection from apoptosis is -2.12% (inactive). To `CNS(=O)(=O)c1ccc(C(=O)NCC(=O)NCCc2ccc3c(c2)OCCO3)cc1` belongs -2.22% (inactive); to `COc1ccc(Nc2ccc([N+](=O)[O-])cn2)cn1`, -4.41% (inactive). Consider `COc1ccc(C2=Nn3c(nnc3-c3ccccc3OC)SC2)cc1OC1CCCC1`, for which the protection from apoptosis is 31.3% (inactive). Take `CCCCCCSc1ccc(-c2nc3ccc(Cl)cn3c2NCc2ccccc2)cc1`: the protection from apoptosis is -14.3% (inactive). Regarding `O=[N+]([O-])/C=C/c1ccc2c(ccn2Cc2ccccc2)c1`, the protection from apoptosis is 102% (active).

As for `CCOC(=O)c1cnc(-n2nc(C)cc2C)nc1NNc1cc(C)nc(-c2ccccc2)n1`, the protection from apoptosis is 84.8% (active).

For `COc1ccc(CCNC(=O)CSc2nnc(CNC(=O)c3cccs3)o2)cc1OC`, the protection from apoptosis is -5.35% (inactive). With `CC(=O)Nc1ccc(S(=O)(=O)NCCC(=O)N2CCN(c3ccccc3Cl)CC2)cc1`, the protection from apoptosis is 4.22% (inactive). As for `CCN(C[C@H]1N[C@@](CC)(C(=O)OC)[C@H]2C(=O)N(Cc3ccccc3)C(=O)[C@@H]12)S(=O)(=O)c1ccccc1`, the protection from apoptosis is -2.88% (inactive). In the case of `CCN(CC)c1ccc(/C=N/NC(=O)CNC(=O)c2cccnc2)cc1`, the protection from apoptosis was 4.98% (inactive). As to `COc1cccc(OCc2cc(C(=O)N3CCN(C(=O)c4ccco4)CC3)no2)c1`, the protection from apoptosis was -1.9% (inactive). Turning to `Cc1ccc(Nc2ccccc2N)cc1`, the protection from apoptosis was -7.56% (inactive). `Cc1ccc(Nc2c3c(nc4ccccc24)CCC3)cc1`: the protection from apoptosis is 82.4% (active). As for `COc1ccc(C(=O)Nc2cc(S(=O)(=O)N3CCCC3)ccc2Cl)cc1`, the protection from apoptosis is -1.79% (inactive). With `CCOC(=O)c1ccc(NC(=O)Cn2cnc3cc(C)c(C)cc32)cc1`, the protection from apoptosis was 105% (active).

For the compound `C[C@H](CO)N1C[C@H](C)[C@@H](CN(C)C(=O)NC2CCCCC2)Oc2ccc(NC(=O)c3ccncc3)cc2C1=O`, the protection from apoptosis was -8.1% (inactive). As for `Cc1ccc(Cl)cc1NC(=O)c1ccccn1`, the protection from apoptosis was -1.51% (inactive). Take `CC1CCCCC1NC(=O)COc1ccc(C#N)cc1` (stereo unspecified): the protection from apoptosis was 0.693% (inactive).

In the case of `CCCCCCc1ccc(O)cc1O`, the protection from apoptosis was -5.91% (inactive). For the compound `COc1ccc(Cl)cc1NC(=O)COC(=O)c1ccc(Br)o1`, the protection from apoptosis is -10.1% (inactive).

As to `Nc1ccc(Nc2ccccc2)cc1`, the protection from apoptosis is 78% (active).

Turning to `O=C(CCCOc1ccccc1)NNC(=O)c1ccc(Cl)cc1`, the protection from apoptosis was -1.22% (inactive).

As to `COc1cc(C(=O)NCC(c2ccco2)N2CCCC2)ccc1OCc1ccccc1` (stereo unspecified), the protection from apoptosis was 0.158% (inactive). Take `Cc1noc(C)c1NC(=O)Nc1cccc2c1O[C@H](CN(C)S(=O)(=O)c1c(C)noc1C)[C@@H](C)CN([C@H](C)CO)C2=O`: the protection from apoptosis was 1.37% (inactive). For `CN(c1ccccc1)S(=O)(=O)c1cccc(NC(=O)Cc2ccc(Cl)cc2)c1`, the protection from apoptosis is 14.2% (inactive). To `C=CCC[C@H](Cc1ccc(F)cc1)C(=O)OC[C@H](C)NC(=O)[C@H](CC=C)CC(=O)N(CCO)Cc1ccccc1` belongs 2.93% (inactive); to `O=C(c1cccnc1)N(c1cc2sc(=O)oc2c2ccccc12)S(=O)(=O)c1ccccc1`, 81.4% (active); to `O=C1NC[C@@H](c2ccccc2)OC(=O)[C@H](Cc2ccc(F)cc2)CC/C=C/C[C@H]1CC(=O)N(CCO)Cc1ccccc1`, 5.81% (inactive).

In the case of `CCOC(=O)C1=C(CN2CCCCCC2)NC(=O)NC1c1cccc([N+](=O)[O-])c1` (stereo unspecified), the protection from apoptosis was -5.34% (inactive).

`CC(C)CC[n+]1ccn(C2=C([O-])c3ccccc3C(=O)/C2=N\S(=O)(=O)c2ccccc2)c1`: the protection from apoptosis is 95% (active). To `CN(C)CCNC(=O)c1[nH]nc2c1CCc1ccccc1-2` belongs -8.17% (inactive); to `Cc1ccc(-n2nc3cc(C)c(NC(=O)c4cccnc4)cc3n2)cc1`, -1.41% (inactive). The result for `O=C(N/N=C/c1ccccc1O)C1CCCC1` reads 8.23% (inactive); that for `COc1ccc(CCNC(=O)COC(=O)c2cnc(Cl)c(Cl)c2)cc1`, -3.76% (inactive); that for `COc1ccccc1NC(=O)CCCc1c[nH]c2ccccc12`, 6.21% (inactive). `COc1ccc(/C=N/Nc2cc(N3CCOCC3)nc(C)n2)c(OC)c1`: the protection from apoptosis is -0.288% (inactive). To `Cc1ccc(CC(=O)Nc2ccc(S(=O)(=O)N3CCOCC3)cc2)cc1C` belongs 0.192% (inactive); to `C#CCOCCOCCOCCNc1nc(N2CCN(C(=O)[C@H](CO)n3cc([C@@H](N)C(C)C)nn3)CC2)nc(N2CCN(C(=O)[C@H](CCC(=O)O)n3cc([C@@H](N)[C@H](C)CC)nn3)CC2)n1`, -6.94% (inactive); to `Cc1cc(-c2n[nH]c(=S)n2/N=C/C(Br)=C/c2ccccc2)n[nH]1`, 84.8% (active).

For `N/C(=N\OC(=O)Nc1ccc(Cl)c(Cl)c1)c1ncc(C(F)(F)F)cc1Cl`, the protection from apoptosis was -13.2% (inactive). `CC(=O)N1CCCc2cc(S(=O)(=O)N3CCCC(C(=O)NCc4ccc(Cl)cc4)C3)ccc21` (stereo unspecified): the protection from apoptosis is 4.03% (inactive). With `COc1ccccc1S(=O)(=O)NCc1ccc(C(=O)N(C)Cc2ccc(F)cc2)cc1`, the protection from apoptosis is -4.62% (inactive).

`Cc1ccc(N2C(=O)N3[C@@H]4c5ccccc5OC[C@@H]4[C@@H](c4ccccc4)[C@@]3(C)C2=O)cc1`: the protection from apoptosis is -1.96% (inactive).
